Values joined by “and” are separate entries in the source; they are usually repeats but may differ in a detail not shown here. Identical values can stand only once. Out of some 5,500 compounds screened, about 2,000 (36%) were called active. Roughly 18% stayed inconclusive and do not appear here. No stated cut-off is given here; in the data, active means normalized growth mostly below about 0.91 (no sharp cut-off); inconclusive means no clear call, values can overlap the other calls; inactive means mostly above about 0.92. Some of the results follow.
Assay: chemical genetic growth profiling, strain panel (AID 1159580);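 further: tested at 20 µM; growth read once vehicle control cultures reached saturation at 30 °C; 1 = growth at the plate median or of vehicle wells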
Conditions: S. cerevisiae deletion strains, growth OD

Measured: normalized growth

Oc1c(I)cc(I)c2cccnc12
active: locus YAL013W, strain DEP1, stronger effect = lower value 0.071 | locus YAL021C, strain ccr4, stronger effect = lower value 0.091 | locus YAL026C, strain drs2, stronger effect = lower value 0.0859 | locus YAL030W, strain snc1, stronger effect = lower value 0.0764 | locus YBL061C, strain skt5, stronger effect = lower value 0.0816 | locus YBR009C, strain hhf1, stronger effect = lower value 0.0997 | locus YBR021W, strain FUR4, stronger effect = lower value 0.129 | locus YBR023C, strain chs3, stronger effect = lower value 0.077 | locus YBR171W, strain sec66, stronger effect = lower value 0.114 | locus YBR229C, strain ROT2, stronger effect = lower value 0.0677 | locus YBR231C, strain swc5, stronger effect = lower value 0.0701 | locus YBR279W, strain paf1, stronger effect = lower value 0.0764 | locus YCL011C, strain gbp2, stronger effect = lower value 0.135 | locus YCL016C, strain dcc1, stronger effect = lower value 0.0819 | locus YCL029C, strain bik1, stronger effect = lower value 0.101 | locus YCL061C, strain MRC1, stronger effect = lower value 0.0902 | locus YCL069W, strain vba3, stronger effect = lower value 0.0885 | locus YCR088W, strain abp1, stronger effect = lower value 0.0854 | locus YDL005C, strain med2, stronger effect = lower value 0.104 | locus YDL035C, strain GPR1, stronger effect = lower value 0.067 | locus YDL040C, strain nat1, stronger effect = lower value 0.073 | locus YDL074C, strain BRE1, stronger effect = lower value 0.104 | locus YDL101C, strain DUN1, stronger effect = lower value 0.084 | locus YDL185W, strain tfp1, stronger effect = lower value 0.0824 | locus YDL192W, strain arf1, stronger effect = lower value 0.103 | locus YDR001C, strain nth1, stronger effect = lower value 0.0844 | locus YDR069C, strain doa4, stronger effect = lower value 0.0819 | locus YDR101C, strain arx1, stronger effect = lower value 0.0994 | locus YDR137W, strain rgp1, stronger effect = lower value 0.0996 | locus YDR150W, strain NUM1, stronger effect = lower value 0.078 | locus YDR159W, strain sac3, stronger effect = lower value 0.107 | locus YDR162C, strain NBP2, stronger effect = lower value 0.0632 | locus YDR195W, strain ref2 0.337 | locus YDR297W, strain sur2, stronger effect = lower value 0.0803 | locus YDR318W, strain mcm21, stronger effect = lower value 0.101 | locus YDR334W, strain swr1, stronger effect = lower value 0.0842 | locus YDR335W, strain msn5, stronger effect = lower value 0.0856 | locus YDR388W, stronger effect = lower value 0.0882 | locus YDR392W, strain spt3, stronger effect = lower value 0.13 | locus YDR502C, strain sam2, stronger effect = lower value 0.106 | locus YEL003W, strain gim4, stronger effect = lower value 0.127 | locus YEL037C, strain rad23, stronger effect = lower value 0.0807 | locus YEL061C, strain CIN8 (second series), stronger effect = lower value 0.0847 | locus YEL061C, strain CIN8, stronger effect = lower value 0.073 | locus YER015W, strain faa2, stronger effect = lower value 0.0857 | locus YER016W, strain bim1, stronger effect = lower value 0.0805 | locus YER110C, stronger effect = lower value 0.115 | locus YER111C, strain swi4, stronger effect = lower value 0.103 | locus YER155C, strain BEM2 (second series), stronger effect = lower value 0.126 | locus YER155C, strain BEM2, stronger effect = lower value 0.0881 | locus YER167W, strain BCK2, stronger effect = lower value 0.0711 | locus YFR010W, strain ubp6, stronger effect = lower value 0.0943 | locus YGL078C, strain dbp3, stronger effect = lower value 0.258 | locus YGL086W, strain mad1, stronger effect = lower value 0.0789 | locus YGL167C, strain pmr1, stronger effect = lower value 0.0938 | locus YGL173C, strain kem1, stronger effect = lower value 0.0913 | locus YGL227W, strain vid30, stronger effect = lower value 0.0911 | locus YGL240W, strain doc1, stronger effect = lower value 0.106 | locus YGL248W, strain PDE1, stronger effect = lower value 0.0617 | locus YGL253W, strain hxk2, stronger effect = lower value 0.0781 | locus YGR078C, strain PAC10, stronger effect = lower value 0.0681 | locus YGR135W, strain pre9, stronger effect = lower value 0.102 | locus YGR252W, strain gcn5, stronger effect = lower value 0.308 | locus YHR013C, strain ard1, stronger effect = lower value 0.141 | locus YHR027C, strain rpn1, stronger effect = lower value 0.0845 | locus YHR030C, strain SLT2, stronger effect = lower value 0.0746 and 0.163 | locus YHR079C, strain IRE1 (second series), stronger effect = lower value 0.0873 | locus YHR079C, strain IRE1, stronger effect = lower value 0.135 | locus YHR094C, strain hxt1, stronger effect = lower value 0.0952 | locus YHR129C, strain ARP1, stronger effect = lower value 0.0776 | locus YHR142W, strain chs7, stronger effect = lower value 0.103 | locus YHR200W, strain rpn10, stronger effect = lower value 0.2 | locus YIL066C, strain RNR3, stronger effect = lower value 0.0647 | locus YIL073C, strain SPO22, stronger effect = lower value 0.136 | locus YIL125W, strain kgd1, stronger effect = lower value 0.174 | locus YIR030C, strain dcg1, stronger effect = lower value 0.095 | locus YJL092W, strain hpr5, stronger effect = lower value 0.0768 | locus YJL095W, strain BCK1 (second series), stronger effect = lower value 0.0748 | locus YJL095W, strain BCK1, stronger effect = lower value 0.081 and 0.123 | locus YJL115W, strain asf1, stronger effect = lower value 0.102 | locus YJL129C, strain trk1, stronger effect = lower value 0.148 | locus YJL134W, strain LCB3, stronger effect = lower value 0.0694 | locus YJL154C, strain vps35, stronger effect = lower value 0.0817 | locus YJL164C, strain tpk1, stronger effect = lower value 0.0873 | locus YJL166W, strain qcr8, stronger effect = lower value 0.0859 | locus YJL168C, strain set2, stronger effect = lower value 0.0922 | locus YJL187C, strain SWE1 (second series), stronger effect = lower value 0.064

Reference: PubChem BioAssay AID1159580 (chemical genetic matrix, 2015)
